This is an account of results in PubChem BioAssay (EPA / NIEHS).

Molecules are shown by their SMILES. A structure can be active in one record and inactive in another. Activity calls are given as the source filed them. How the source made its calls: active means hit-call score of the fitted dose curve at least 0.9, where 1 is the maximum; inactive means score below 0.9.

The assay is described as follows: ATG_FoxO_CIS: Attagene CIS-FACTORIAL HepG2 Assay for human Forkhead box O (FoxO) (AID 2282943). The conditions noted are these: HepG2 Attagene cis-reporter, FoxO element, mRNA; actives raise or lower the signal. The method, then: ATG_CIS is a cell-based, multiplexed-readout assay that uses HepG2, a human liver cell line, with measurements taken at 24 hours after chemical dosing in a 24-well plate.ATG_FoxO_CIS is one of 52 assay component(s) measured or calculated from the ATG_CIS assay. It is designed to make measurements of mRNA induction, a form of inducible reporter, as detected with fluorescence intensity signals by Reverse transcription polymerase chain reaction (RT-PCR) and Capillary electrophoresis technology.Data from the assay component ATG_FoxO_CIS was analyzed into 1 assay endpoint. This assay endpoint, ATG_FoxO_CIS, was analyzed with bidirectional fitting relative to DMSO as the negative control and baseline of activity. Using a type of inducible reporter, measures of mRNA for gain or loss-of-signal activity can be used to understand the reporter gene at the transcription factor-level as they relate to the gene FOXO1 and FOXO3. Furthermore, this assay endpoint can be referred to as a primary readout, because this assay has produced multiple assay endpoints where this one serves a reporter gene function. To generalize the intended target to other relatable targets, this assay endpoint is annotated to the dna binding intended target family, where the subfamily is forkhead box protein.
Human liver HepG2 cells are transiently transfected with multiple reporter transcription units (MRTUs) in 6-well plates using FuGene 6 reagent (Roche; 3 ml FuGene/1 mg DNA). The MRTU constructs are regulated by a cis-regulating element (promoter). […] A major difference between the CIS and TRANS system is that in CIS activities of endogenous TFs are measured, whereas the TRANS assay evaluates changes in activities of exogenous, chimeric NR-Gal4 proteins. […] At the end of 24 hour incubation, total RNA was isolated using TriZol reagent (Invitrogen). The isolated RNA is then reverse-transcribed using oligo(dT) primer and Mo-MLV reverse transcriptase (Invitrogen) with DNAse I (Ambion) treatment for 30 min. The one-tenth of the produced cDNA was amplified by PCR using Taq DNA polymerase (Invitrogen) and two reporter sequence-specific primers. The PCR products were fluorescently labeled by primer extension with 6-arboxyfluorescein (6-FAM) 5'-labeled reporter sequence-specific primer (2 min at 95 C, 20 s at 68 C and 10 min at 72 C) and these products were digested with 5U of HpaI (New England Biolabs) for 2h at 37 C. The fragments were purified using Qiaquick PCR columns (Qiagen), analyzed on an ABI 3130xL genetic analyzer (Applied Biosystems) with peak positions identified by using a set of X-rhodamine (ROX)-labeled MapMarker1000 molecular weight standards (BioVentures). The raw capillary electrophoresis data was processed using Attagraph software (Attagene).
On to `CC(O)C(=O)O` (stereo not given), for which the molecule was classed as inactive.

As to `COc1cc(CCC(=O)CC(=O)CCc2ccc(O)c(OC)c2)ccc1O`, the call was inactive.

Regarding `CCOC(=O)CC(O)(CC(=O)OCC)C(=O)OCC`, the molecule was called inactive.

Regarding `CCCCC(CC)COC(=O)CCCCC(=O)OCc1ccccc1` (stereo not given), the outcome was inactive.

Consider `CC[C@H](C)[C@@H](C(=O)O)n1sc2ccccc2c1=O`, for which the molecule was classed as inactive.

Consider `O=C(O)Cc1cc(I)c(Oc2cc(I)c(O)c(I)c2)c(I)c1`, for which the AC50 was 46.7 µM (active) and the outcome was inactive.

As to `CN1CCC[C@H]1c1cccnc1`, the molecule was classed as inactive.

On to `NC(=O)N(O)[C@@H]1C=C[C@H](Oc2cccc(Oc3ccc(F)cc3)c2)C1`, for which the molecule was classed as inactive.

For `CC1=C(/C=C/C(C)=C/C=C/C(C)=C/C(=O)O)C(C)(C)CCC1`, the AC50 is 44.4 µM (active) and the result was inactive.

In the case of `OC1CCCCC1`, the molecule was classed as inactive.

Regarding `Cc1oc(-c2ccccc2)nc1CCOc1ccc(C[C@H](Nc2ccccc2C(=O)c2ccccc2)C(=O)O)cc1`, the molecule was called inactive.

Regarding `ClC1=C(Cl)C(Cl)(Cl)C(Cl)=C1Cl`, the outcome was inactive and the AC50 was 16.1 µM (active).

As to `OCCC(F)(F)C(F)(F)C(F)(F)C(F)(F)C(F)(F)C(F)(F)F`, the molecule was classed as inactive.

As for `C#C[C@]1(O)CC[C@H]2[C@@H]3CCC4=CC(=O)CC[C@@H]4[C@H]3CC[C@@]21C`, the result was inactive.

As for `CC(C)(C)c1cccc(C(C)(C)C)c1O`, the molecule was called inactive.

With `OCCC(F)(F)C(F)(F)C(F)(F)C(F)(F)C(F)(F)C(F)(F)C(F)(F)C(F)(F)F`, the outcome was inactive.

Take `NC(=O)N1C(=O)C(C(=O)c2cc(Cl)cs2)c2cc(F)c(Cl)cc21` (stereo not given): the molecule was called inactive.

With `CCCCCCCCCCCCN1CCCC1=O`, the call was inactive.

For the molecule `CC(C)CCCCCCOC(=O)CCCCC(=O)OCCCCCCC(C)C`, the molecule was classed as inactive.

`CC(=O)CC(C)(C)O`: the call was inactive.

Take `Cc1cc(CCN2CCN(c3nsc4ccccc34)CC2)cc2c1NC(=O)CC2(C)C`: the molecule was classed as inactive.

With `CCC(C)(C)C1CCC(O)CC1` (stereo not given), the molecule was classed as inactive.

With `CCCCCCCCCCCCc1ccccc1S(=O)(=O)O`, the call was inactive.

As to `COC(=O)CCCCC(=O)OC`, the molecule was classed as inactive.

Take `O=c1c(-c2ccc(O)cc2)coc2cc(O)ccc12`: the call was inactive.

Turning to `COc1ccc([N+](=O)[O-])cc1N`, the molecule was classed as inactive.

For the molecule `CC(C)(C)CC(C)(C)c1ccc(O)c(-n2nc3ccccc3n2)c1`, the outcome was inactive.

As for `CCCCC(CC)COC(=O)CCCCC(=O)OCC(CC)CCCC` (stereo not given), the outcome was inactive.

On to `CC[C@H](c1ccc(O)cc1)[C@@H](CC)c1ccc(O)cc1`, for which the molecule was classed as inactive.

For the molecule `CCCOc1sc(C(=O)N2CCC(c3cc(CN)ccc3F)CC2)c(C)c1Br`, the molecule was called inactive.

`CC#C[C@]1(O)CC[C@H]2[C@@H]3CCC4=CC(=O)CCC4=C3[C@@H](c3ccc(N(C)C)cc3)C[C@@]21C`: the molecule was called inactive.

In the case of `OC1CCC(C2CCCCC2)CC1` (stereo not given), the molecule was called inactive.

Consider `CN(C)C=O`, for which the result was inactive.

Consider `Oc1cc2ccccc2c2ccccc12`, for which the result was inactive.

For the molecule `FC(F)(I)C(F)(F)C(F)(F)C(F)(F)C(F)(F)C(F)(F)I`, the AC50 was 17.4 µM (active).

As to `O=C1OC2(c3ccccc31)c1cc(Br)c(O)c(Br)c1Oc1c2cc(Br)c(O)c1Br`, the call was inactive.

In the case of `CCc1nn(C2CCCCC2)c2cc(C3(C#N)CCC(C(=O)O)CC3)ccc12` (stereo not given), the result was inactive.

The term AC50 denotes the concentration at which the activity in the assay is half-maximal.
